PfHsp40 rescue = rescue of PfHsp40-mediated yeast toxicity; S. cerevisiae expressing PfHsp40, growth rescue, ATP luminescence; growth rescue, % at 12.5 µM; actives 0.68% (n = 340,000); in the data active means growth rescue above about 28%, passing the limit was not always enough;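 further: yeast W303a lacking pdr1 and pdr3 grown in galactose medium; growth measured after three days at 30 °C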
Mtb FBA inh = inhibitors of M. tuberculosis fructose-bisphosphate aldolase; actives 2.3% (n = 360,000); inhibition, % at 1 µM; purified M. tuberculosis FBA, fluorescence read-out; P9WQA3
Target sequence (P9WQA3 whole entry, looked up): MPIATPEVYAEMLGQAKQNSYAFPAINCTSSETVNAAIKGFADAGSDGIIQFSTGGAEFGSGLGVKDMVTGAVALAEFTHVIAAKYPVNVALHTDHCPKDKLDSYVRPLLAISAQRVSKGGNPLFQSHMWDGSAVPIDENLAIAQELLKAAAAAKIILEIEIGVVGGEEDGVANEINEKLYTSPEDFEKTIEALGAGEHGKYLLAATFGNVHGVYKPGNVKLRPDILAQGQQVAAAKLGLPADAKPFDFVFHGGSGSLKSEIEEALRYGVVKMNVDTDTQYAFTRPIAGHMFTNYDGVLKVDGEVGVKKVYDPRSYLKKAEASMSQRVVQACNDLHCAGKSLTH
BJeLR lethal = BJeLR cell viability loss | BJeLR (HRASV12) viability, CellTiter-Glo ATP luminescence, 48 h | AID 1554 | inhibition, % (test concentration not listed) | actives 0.17% (n = 300,000); in the data active means inhibition above about 50%
GDH-TPI counter-1 = inhibits GDH-TPI coupling enzymes, artifact for Mtb FBA screen; GDH-TPI coupled enzyme counterscreen, NADH absorbance; inhibition, % at 4.8 µM; actives 1.2% (n = 360,000); in the data active means inhibition above about 30%
PrP 5UTR inh = inhibition of PrP 5' UTR reporter expression. cell-based PrP 5' UTR mRNA reporter, plate reader. inhibition, % (no concentration beside the values). actives 0.35% (n = 340,000). AID 488862; in the data active means inhibition above about 52%
PrPC surface inh = inhibitors of human cell surface prion protein PrPC | P04156 | TR-FRET read-out | inhibition, % at 13.8 µM | actives 0.43% (n = 370,000) | AID 720596; in the data active means inhibition above about 24%
Mtb FBA confirm = Mtb FBA inhibition, confirmed. inhibition, % at 1 µM. shares compounds with Mtb FBA inh. actives 78% (n = 5,600). AID 651616. purified M. tuberculosis FBA, fluorescence read-out
GDH-TPI counter-2 = inhibits GDH-TPI coupling enzymes, flagging Mtb FBA hits; shares compounds with Mtb FBA inh; GDH-TPI coupled enzyme counterscreen, fluorescence; inhibition, % at 1 µM; actives 81% (n = 5,600); in the data active means inhibition above about 10%
GDH-TPI dose = counter-screen for M. tuberculosis FBA inhibitors: GDH-TPI dose response | actives 79% (n = 170) | shares compounds with Mtb FBA inh | AID 652145 | GDH-TPI coupled enzyme assay, fluorescence, artifact counterscreen | IC50, µM; call rule not given here
Numbers stand for hits; - = inactive; . = not tested or not shown; + = active, no number. Most compounds without a hit are left out; they make up all but 4.5% or so of the library. Unless noted, no stated cut-off is given here; in the data, active means inhibition above about 27%; inactive means the rest.

SMILES	PfHsp40 rescue	Mtb FBA inh	BJeLR lethal	GDH-TPI counter-1	PrP 5UTR inh	PrPC surface inh	Mtb FBA confirm	GDH-TPI counter-2	others
CC(=O)Nc1ccc2nc(-c3ccncc3)[nH]c2c1	-	32.2	-	-	-	-	+	+
CCN(CC)C(=O)COc1cc(C)cc2oc(=O)c3c(c12)CCCC3	-	80.9	-	-	-	-	60.7	42.6
NC(=NCc1ccccc1)NC(=O)c1nc(Cl)c(N)nc1N	-	37	-	-	-	-	32	37
N#C/C(=C\c1cccs1)C(=O)NCc1ccccc1	-	-	-	-	-	-	.	.
CC1=Nc2cc(C(=O)NCC3CCCO3)ccc2Sc2ccc(C)cc21 (stereo not given)	-	-	-	-	-	-	.	.
O=C(c1cc(-c2cccs2)nc2ccccc12)N1CCN(S(=O)(=O)c2cccc(F)c2)CC1	-	37.6	-	-	-	-	122.8	91.8
O=S1(=O)c2ccccc2-c2c(nnn2Cc2ccccc2)CN1C1CC1	.	.	.	.	.	-	.	.
O=C(NCc1ccccn1)c1ccc2c(c1)N(Cc1ccccc1)CCS2	-	94	-	-	-	-	-	-
O=C(CNC(=O)C1CCCCC1)OCc1cc(=O)oc2ccc3ccccc3c12	-	43.4	-	-	-	-	-	-
Cc1cccc(-c2nc(C#N)c(N3CCC(C)CC3)o2)c1	-	-	-	-	.	-	.	.
CCCn1nc2cc(C(=O)NCCCCc3ccccc3)ccc2c1OCC	-	53.0	-	-	-	-	132.0	104.0
CCCn1c(N)c(N(CCOC)C(=O)COC(=O)c2ccccc2NCCO)c(=O)[nH]c1=O	-	90	-	-	-	-	122	103
O=C(CCS(=O)(=O)c1ccccc1)Nc1ccc2c(c1)C(=O)NC2=O	-	50	-	-	-	-	+	+
Cc1ccc(N2CC(C(=O)N3CCCCC3)CC2=O)cc1C (stereo not given)	-	-	-	-	-	-	.	.
O=[N+]([O-])c1ccc2nc(CNc3nc(N4CCOCC4)nc4c3ncn4-c3ccsc3)[nH]c2c1	.	.	.	.	.	-	.	.
CCCCN(CC)CCNC(=O)c1cc2c(=O)[nH]c3ccccc3c2s1	-	39.0	-	-	-	-	+	+
CCOC(=O)c1cn(Cc2cccc(Cl)c2)c2cc(C)nn2c1=O	-	28	-	-	-	-	67	53
O=c1[nH]c(=O)n(Cc2ccccc2)c2nc(-c3ccc(C(F)(F)F)cc3)n(CCO)c12	-	69	-	-	-	-	134	115
COc1ccc(-c2cc(C(F)(F)F)n3nc(C(=O)O)nc3n2)cc1	-	-	-	-	-	-	.	.
CC(C)Cn1cc(C(=O)NCCCN2CCCC2=O)c2c3ccccc3n(C)c2c1=O	-	33.3	-	-	-	-	-	-
CCCNC(=O)C[C@H]1CC[C@H]2[C@@H](COc3ccc(NC(=O)c4cncs4)cc3C(=O)N2C)O1	.	.	.	.	.	-	.	.
Cc1cc2cc(CCNS(C)(=O)=O)c(=O)[nH]c2cc1C	-	-	-	-	-	-	.	.
O=C(NCc1ccccc1)OCCCN1C(=O)CCC12CCCCC2	.	.	.	.	.	-	.	.
CCCc1cc(=O)oc2cc(C)cc(OCC(=O)NC(Cc3ccc(Cl)cc3)C(=O)O)c12 (stereo not given)	-	70	-	-	-	-	-	-
Cc1cccc(NC(=O)C(C)SCc2nc3sc4c(c3c(=O)[nH]2)CCCC4)n1 (stereo not given)	-	31	-	-	-	-	153	93
SMILES	PfHsp40 rescue	Mtb FBA inh	BJeLR lethal	GDH-TPI counter-1	PrP 5UTR inh	PrPC surface inh	Mtb FBA confirm	GDH-TPI counter-2	others
CCOC(=O)C(=O)N1CCC(C(=O)OC)CC1	-	-	-	-	-	-	.	.
COC(=O)Nc1nnc(-c2ccc(OC)cc2)s1	-	43	-	-	-	-	58	56
CCCCN1CCCCC1C(=O)Nc1c(C)cccc1C (stereo not given)	-	-	.	-	-	-	.	.
COc1ccc2c(C)c(CCC(=O)N3C[C@H]4C[C@@H](C3)c3cccc(=O)n3C4)c(=O)oc2c1	-	68	-	-	-	-	118	128
CCOC(=O)C/C(C)=N\Nc1nc(-c2ccccc2)cs1	-	68.9	-	-	-	-	53.9	42.0
N#Cc1ccc(/C=C2\CC3(OC(=O)C4CCCCC4)CCCN2C3)cc1 (stereo not given)	.	.	.	.	.	-	.	.
O=C(NNC(=O)c1cc(Cl)ccc1[N+](=O)[O-])c1csc(N2CCOCC2)n1	-	-	-	-	-	-	.	.
Cc1c(OCC(=O)N2CCN(c3ccccc3)CC2)ccc2c3c(c(=O)oc12)CCCC3	-	-	-	-	-	-	.	.
COC(=O)c1cc(NC(=O)CC2Oc3ccccc3NC2=O)cc(C(=O)OC)c1 (stereo not given)	-	39.5	-	-	-	-	79.5	68.8
Cc1ccc(NS(=O)(=O)c2cc(-c3cc(C)no3)ccc2C(C)C)nc1	-	37.3	-	-	-	-	29.1	24.0
COCCNC(=O)c1cn(CCOC)c(=O)c2c1c1ccccc1n2C	-	27.4	-	-	-	-	133.6	104.1
CCCCn1cc(C(=O)c2cc(Br)ccc2O)cc(C#N)c1=O	-	-	-	-	-	-	.	.
Cc1cc(OCc2nn[nH]n2)c2c3c(c(=O)oc2c1)CCCC3	-	83.7	-	-	-	-	58.7	47.2
Cc1[nH]nc2c1-c1nc3ccccc3nc1C(C)(C)C2	-	38	-	-	-	-	-	18
O=C(Cc1ccccc1)Nc1cccc(-c2nnc(-c3ccco3)o2)c1	-	32.2	-	-	-	-	38.4	35.3
COc1ccc(CSc2nnc(SCc3ccccc3)s2)cc1	.	.	.	.	.	-	.	.
CCCNC(=O)c1oc2ccc3c(c2c1C)C(O)CC(C)(C)O3 (stereo not given)	-	49.0	-	-	-	-	-	-
CCn1c(SCC(=O)Nc2oc(-c3ccccc3)c(-c3ccccc3)c2C#N)nnc1-c1ccco1	-	-	-	-	-	-	.	.
C/C(=N/NC(=O)CNS(=O)(=O)c1ccc(C)cc1)c1cccc([N+](=O)[O-])c1	-	-	-	-	-	-	.	.
COCCN1C(=O)/C(=C/c2ccc(N3CCCC3)cc2C)SC1=S	-	-	.	-	-	-	.	.
FC(F)(F)c1ccccc1NC(=S)OCCN1CCCC12CCC(c1ccccc1)CC2 (stereo not given)	.	.	.	.	.	-	.	.
COC(=O)[C@@]12CCCN1[C@H](c1ccc(-c3ccc(OC)cc3)c(OC)c1)[C@H]1C(=O)N(C)C(=O)[C@H]12	-	-	-	-	-	-	.	.
CCc1cc(=O)oc2cc(OC(C)C(=O)NCC3CCC(C(=O)O)CC3)c(Cl)cc12 (stereo not given)	-	-	-	-	-	-	.	.
